MCF10A rerep = induces DNA re-replication in MCF 10a normal breast cells | MCF 10A DNA re-replication, Hoechst nuclear intensity, 48 h | Potency, µM (series often up to 46.1 µM), for the others: at the top dose activity, positive = re-replication, actives largely listed as activators | 2.9% of 350,000 active | AID 624296; also: potency is read from the fitted curve at half-maximal effect; % of control where 0% means no effect; nearly all actives have a fitted effect of over 50% in size
SW480 rereplic = DNA re-replication induction in SW480 cells | Potency, µM (highest dose often 46.1 µM), inactives show at the highest dose re-replication activation, most hits filed as activators | SW480 DNA re-replication, Hoechst DNA content imaging, 48 h | AID 624297 | 1.8% of 340,000 active; also: potency is read from the fitted curve at half-maximal effect; % of control where 0% means no effect; nearly all actives have a fitted effect of over 55% in size
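Hoechst fluorescence of nuclei (405 nm excitation, 500-530 nm emission) measured by plate-scanning imager after 48 hr compound exposure at 37 C; re-replication scored as increased number of nuclei with elevated intensity.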
IL-1B inflam inh = inhibitors of inflammasome signaling (IL-1 beta secretion); activity change, % at 57.5 µM; THP-1 LPS/ATP IL-1B secretion, AlphaLISA, 16 h; hits give low values; 4.7% of 360,000 active; in the data active = activity change below about -50%; inconclusive = mostly about -30% to -49%; also: % is scaled to controls: 0 for no effect and ±100 for the full control effect
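THP-1 cells pretreated 1 hr with compounds (up to 57.5 uM final), then stimulated with LPS (250 ng/mL final) plus ATP (1.25 mM final); secreted IL-1B measured by AlphaLISA after 16 hr, decreased signal indicating inhibition.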
RORgamma inh = inhibitors of mouse ROR gamma transcriptional activity. P51450. Drosophila S2 Gal4-RORgamma UAS-luciferase reporter, 20 h. Potency, µM (titrated, usually from 53.6 µM), for the others: at the top dose activity change, negative = inhibition, usual class: inhibitors. 5.4% of 310,000 active; also: potency is read from the fitted curve at half-maximal effect; % is scaled to controls: 0 for no effect and ±100 for the full control effect; nearly all actives have a fitted effect of over 60% in size
Target sequence (P51450 whole entry, looked up, the tested form may be a part): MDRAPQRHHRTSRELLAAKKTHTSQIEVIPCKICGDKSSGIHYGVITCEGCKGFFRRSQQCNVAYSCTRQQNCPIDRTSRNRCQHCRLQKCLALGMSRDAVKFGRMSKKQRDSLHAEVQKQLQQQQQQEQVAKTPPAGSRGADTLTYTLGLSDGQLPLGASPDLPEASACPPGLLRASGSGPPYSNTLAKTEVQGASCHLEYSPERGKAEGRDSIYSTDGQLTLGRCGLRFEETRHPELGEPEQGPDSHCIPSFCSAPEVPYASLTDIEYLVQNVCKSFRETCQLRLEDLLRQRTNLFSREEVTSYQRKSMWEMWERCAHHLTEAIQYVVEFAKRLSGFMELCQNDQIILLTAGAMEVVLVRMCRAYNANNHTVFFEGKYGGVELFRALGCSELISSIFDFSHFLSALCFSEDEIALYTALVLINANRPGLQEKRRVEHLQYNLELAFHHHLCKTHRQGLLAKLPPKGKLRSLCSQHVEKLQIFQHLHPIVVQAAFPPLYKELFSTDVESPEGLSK
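Luminescence from a UAS-regulated Photinus luciferase reporter in stably transfected Drosophila Schneider cells is measured; decreased signal marks ROR gamma inhibition. Fusion expression is induced by 700 uM copper sulfate for 20 hr.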
Gal4-VP16 FLuc = inhibits Gal4-VP16 luciferase reporter, ROR gamma counter-screen. Drosophila S2 Gal4-VP16 UAS-luciferase, luminescence, 20 h. Potency, µM (titrated, usually from 53.6 µM), without a hit: at the highest dose activity, negative = inhibition, hits mostly inhibitors. 3.5% of 310,000 active;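 also: Gal4-VP16 expression switched on by copper sulfate through the metallothionein promoter; potency is read from the fitted curve at half-maximal effect; % is scaled to controls: 0 for no effect and ±100 for the full control effect; nearly all actives have a fitted effect of over 50% in size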
Starred values were filed as active, the others as inactive; ? = inconclusive; . = not tested or not shown; [ ] = another dose, or the depositor's remark. Only some compounds are listed: those with a hit (about 11% of all), similar ones and a draw of the others. Unless noted, calls follow the shape of the dose curve; as a rule, active = well fitted curve in the direction sought with a large enough effect; inconclusive = small, poorly fitted or top-dose-only effect, or another doubt; inactive = no such curve, though single readings can be large; an effect the other way counts as inactive or inconclusive.

SMILES	MCF10A rerep	SW480 rereplic	IL-1B inflam inh	RORgamma inh	Gal4-VP16 FLuc
Cc1cccn2c(=O)c3cc(C(=O)NCCC4=CCCCC4)n(C)c3nc12	9.2µM*	?	36	3%	3%
CC1(C)Cc2c(cnn2-c2ccc(F)cc2)C(NC(=O)CCc2ccncc2)C1 (centres undefined)	-5%	-7%	14	36%	?
O=C(CC1SC(N2CCCC2)=NC1=O)Nc1ccc(C(=O)N2CCN(c3cccc(Cl)c3)CC2)cc1 (centres undefined)	14%	0%	-50*	.	.
COc1ccc(/C=C2\CN(Cc3ccccc3)C/C(=C\c3ccc(OC)cc3)C2=O)cc1	8.2µM*	.	-29	-24%	?
Cc1cc(C(=O)Nc2c(C)nn(Cc3ccc(F)cc3)c2C)on1	7%	-11%	-1	-2%	-2%
CO/N=C(\C)CCN1CCc2nc(-c3ccccc3)c(-c3ccccc3)cc2C1	.	.	.	-23%[10 µM]	5%[10 µM]
O=C1c2ccccc2NC(c2cnc3ccccc3n2)N1O (centres undefined)	3%	-4%	-6	10µM*	?
Cc1nc(Cc2nnc(SCC(=O)N3CCN(c4ccc(O)cc4)CC3)o2)cs1	8%	2.1µM*	33	.	.
COc1cc(Cl)c(C)cc1NC(=O)c1cccc(OC)c1OC	?	?	-25	23%	0%
CCC(C)C1C(C#N)=C(N)Oc2n[nH]c(C)c21 (centres undefined)	24%	1%	-72*	2%	1%
CCNc1ncc2nc(-c3ccc(Cl)cc3)c(=O)n(C)c2n1	.	.	.	-10%	-3%
Cc1cc(N2CCN(c3ccccc3)CC2)n2nnnc2n1	-8%	-6%	-9	14%	6%
CC(=O)c1nn(-c2ccccc2)cc1C(=O)c1cccc(Br)c1	1.6µM*	?	6	-28%	?
COC(=O)NC(CCc1ccccc1)C(C(C)=O)C(=O)OC (centres undefined)	.	.	.	29%	13%
CCOC(=O)Cc1ccc(Nc2nc(NCc3ccccc3)nc3ccsc23)cc1	.	.	-3	.	.
Cc1cccc(CNc2ccc(C(CC(N)=O)NC(=O)c3ccccc3)cc2[N+](=O)[O-])c1 (centres undefined)	13%	1%[9.22 µM]	-10	-3%	6%
COc1ccc(COC(=O)N/N=C2/C[C@@H](O)[C@@H](O)[C@@H]3[C@@H]4C(=O)N(c5cccc(Oc6ccccc6)c5)C(=O)[C@H]4CC[C@@H]23)cc1	.	.	.	9%[10 µM]	0%[10 µM]
CC(C)C1C(C#N)=C(N)Oc2n[nH]c(C(C)(C)C)c21 (centres undefined)	-3%	-11%	-9	21%	-3%
O=C(Nc1nc(-c2ccc(S(=O)(=O)N3CCCCCC3)cc2)cs1)c1ccccc1	10%	-3%	-9	9%	-3%
CC(=O)c1cccc(NC(=O)NCCc2ccc(Cl)cc2)c1	10%	19%	-16	31%	1%
S=C(S)OC1CC2CC1C1CCCC21 (centres undefined)	?	?	-5	.	.
CC(C)(C)NC(=O)CSc1ncnc2c1nnn2Cc1ccccc1Cl	15µM*	?	-60*	?	-14%
Fc1ccccc1CNc1nc(-c2cccnc2)nc2ccccc12	?	?	-97*	?	-14%
CCCN1CCN(S(=O)(=O)c2ccc(-n3cnnn3)cc2)CC1	0%	-21%	-2	0%	-4%
Cc1ccc(NC(=S)N(CCN(C)C)Cc2cc3cccc(C)c3[nH]c2=O)cc1	?	21µM*	0	-32%	-3%
SMILES	MCF10A rerep	SW480 rereplic	IL-1B inflam inh	RORgamma inh	Gal4-VP16 FLuc
O=C(COC(=O)c1c2c(nc3ccccc13)CCCC2)Nc1ccc2c(c1)OCO2	29%	1%	-1	21%	-10%
Cc1nc([N+](=O)[O-])c(Br)n1CC(=O)c1ccc2ccccc2c1	0.65µM*	?	-120*	14µM*	?
Cc1cnc(C(=O)OCC(=O)N2C(C)CCCC2C)cn1 (centres undefined)	-2%	-6%	-1	.	.
ClC(Cl)(Cl)c1nc2ccccc2n2nncc12	?	13µM*	-105*	?	-1%
S=C(NCc1ccccc1)NCc1ccccn1	-1%	-9%	1	?	-2%
C=C1CCN(C(CC(C)C)C(=O)NCCCc2ccccc2)S(=O)(=O)c2ccccc21 (centres undefined)	.	.	.	?	-14%
O=C1NC[C@H](Cc2ccccc2)N(CC2CCN(CCc3ccc(-c4ccccc4)cc3)CC2)C1=O	?	-14%	-59*	.	.
N#Cc1c(Cl)nc(N/N=C/c2ccccc2)c(Cl)c1Cl	9%	.	-18	8.9µM*	5µM*
C=CC[C@@H](CC(=O)N(CCO)Cc1ccccc1)C(=O)N[C@H](COC(=O)[C@@H](CC=C)CC(=O)OC(C)(C)C)C(C)(C)C	21%	13%	-58*	.	.
Cc1ccc(N(C(=O)c2csnn2)C(C(=O)NC2CCCCC2)c2ccncc2)c(C)c1 (centres undefined)	-1%	-1%	-10	-24%	9%
O=S(=O)(Nc1ccc(Cl)nn1)c1ccccc1	13µM*	?	23	-4%	5%
COc1ccc(-n2c(C)c([N+](=O)[O-])c3ccc(O)c(CN4CCCCC4)c32)cc1	?	?	-68*	-11%	1%
CCc1nnc(NC(=O)c2ccc(S(=O)(=O)N3CCCc4ccccc43)cc2)o1	9.2µM*	16µM*	56	0.35µM*	0.56µM*
COCCCNC(=S)N/N=C/c1ccc(OC)cc1	-14%	10%	.	5.6µM*	?
CC(C)CC1OCCC=CC1C (centres undefined)	.	.	.	-2%[10 µM]	-5%[10 µM]
CCC(=O)c1ccccc1OCCCN1CCC(Cc2ccccc2)CC1	2%	29%	-89*	.	.
COc1cccc(NC(=O)CN2C(=O)CSc3ccc(S(=O)(=O)N4CCC(C)CC4)cc32)c1	9%	?	-89*	?	-5%
COc1cc(NC(=O)COC(=O)CO/N=C(\C)c2ccc3c(c2)OCO3)cc(OC)c1	3%	-5%	27	.	.
Cc1ccc(C2Oc3ccccc3C3=C2C(c2cccs2)n2ncnc2N3)cc1 (centres undefined)	5.8µM*	?	22	11µM*	?
O=C(NC(=S)Nc1cccc(NC(=O)c2ccccc2Cl)c1)c1cccs1	1%	-7%	-13	11µM*	?
Cc1ncc(CO)c2cc(S(=O)(=O)c3ccc(F)cc3)c(=O)oc12	2%	-7%	7	71%	4%
CCOC(=O)C1CCN(C(=O)CCn2c(=O)oc3ccccc32)CC1	.	.	26	.	.
O=C(CN1CCc2ccccc2C1)Nc1ccc(F)cc1	-6%	-6%	0	-1%	-6%
Cc1cccc(Nc2ccc(S(=O)(=O)N3CCOCC3)cc2[N+](=O)[O-])c1	-3%	-8%	-24	.	.
O=C(Cn1c(NCCCO)nc2ccccc21)c1ccco1	18µM*	?	6	?	-11%
CCN(CC)c1ccc(C(=O)OCC(=O)Nc2cc3oc4ccccc4c3cc2OC)cc1	?	?	12	-15%	-1%
